Test results reported in PubChem BioAssay (NCATS).
Inconclusive results are not listed. Active and inactive are the calls of the source. Unless noted, calls follow the shape of the dose curve; as a rule, active = well fitted curve in the direction sought with a large enough effect; inconclusive = small, poorly fitted or top-dose-only effect, or another doubt; inactive = no such curve, though single readings can be large; an effect the other way counts as inactive or inconclusive.

Experiments:
[1] = molecular target: M-phase phosphoprotein 8 (Homo sapiens) (UniProt Q99549); experiment: qHTS Validation Assay for Inhibitors for MPP8 Chromodomain Interactions with Methylated Histone Tails (AID 488949);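 also: 50 nM MPP8 with 50 nM peptide preformed then compounds added for 30 min; AlphaScreen signal from MPP8 chromodomain bound to biotinylated H3K9me3 peptide; top concentration of the series differs between compounds; % is scaled to controls: 0 for no effect and ±100 for the full control effect; nearly all actives have a fitted effect of over 55% in size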
Outline: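 50 nM MPP8 + 50 nM b-H3K9me3 peptide, PBS pH 7.4/0.01% Tween-20, 30 min RT; + cpd 30 min RT; + AlphaScreen donor/Ni-chelate acceptor beads 10 ug/mL final, 30 min dark; luminescence read.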

[2] = molecular target: Chromobox protein homolog 1 (Homo sapiens) (UniProt P83916); experiment: qHTS Validation Assay for Inhibitors of HP1-beta Chromodomain Interactions with Methylated Histone Tails (AID 488953); also: nearly all actives have a fitted effect of over 50% in size; also: potency is read from the fitted curve at half-maximal effect
Outline: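 Disruption of preformed HP1-beta:H3K9me3 peptide complexes (both 50 nM, PBS pH 7.4 with 0.01% Tween-20) is measured by AlphaScreen after 30 min compound exposure at room temperature, using streptavidin donor and nickel chelate acceptor beads at 10 ug/mL final.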

[3] = molecular target: Methanococcus maripaludis chaperonin (MmCpn) (UniProt Q6LX38); experiment: High-Throughput Screening for Modulators of Cytosolic Chaperonin Activity: MmCpn Primary Screen (AID 488978);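 also: 50 nM MmCpn enzyme hydrolysing 30 µM ATP at 37 °C; 0% is about no effect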
Outline: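 Steps: chaperonin 50 nM final; add compound, 5 min RT; start with ATP, 30 uM final; hold 10 min at 37C; add ADP Transcreener HTRF reagent, 5 min; read ex 320, em 590 and 665 nm.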

[4] = molecular target: Transient receptor potential cation channel subfamily V member 1 (Homo sapiens) (UniProt Q8NER1); experiment: HTS Assay for Compounds that Act as Enhancers of the Vanilloid Receptor 1 (AID 488979); also: 0% is about no effect
Outline: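 Calcium influx kinetics via Fluo-8 (480/520 nm) in TRPV1-expressing cells, 2000/well cultured overnight at 35.5C. Compound-alone read 3 min (agonist phase), followed by EC20 capsaicin challenge for 2 min (enhancer phase).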

[5] = molecular target: Thyrotropin receptor (Homo sapiens) (UniProt P16473); experiment: qHTS Assay for Antagonists of the Thyroid Stimulating Hormone Receptor (AID 488980); also: series mostly up to about 58 µM; 0% is about no effect
Thyrotropin receptor (Homo sapiens), sequence (P16473 whole entry, looked up): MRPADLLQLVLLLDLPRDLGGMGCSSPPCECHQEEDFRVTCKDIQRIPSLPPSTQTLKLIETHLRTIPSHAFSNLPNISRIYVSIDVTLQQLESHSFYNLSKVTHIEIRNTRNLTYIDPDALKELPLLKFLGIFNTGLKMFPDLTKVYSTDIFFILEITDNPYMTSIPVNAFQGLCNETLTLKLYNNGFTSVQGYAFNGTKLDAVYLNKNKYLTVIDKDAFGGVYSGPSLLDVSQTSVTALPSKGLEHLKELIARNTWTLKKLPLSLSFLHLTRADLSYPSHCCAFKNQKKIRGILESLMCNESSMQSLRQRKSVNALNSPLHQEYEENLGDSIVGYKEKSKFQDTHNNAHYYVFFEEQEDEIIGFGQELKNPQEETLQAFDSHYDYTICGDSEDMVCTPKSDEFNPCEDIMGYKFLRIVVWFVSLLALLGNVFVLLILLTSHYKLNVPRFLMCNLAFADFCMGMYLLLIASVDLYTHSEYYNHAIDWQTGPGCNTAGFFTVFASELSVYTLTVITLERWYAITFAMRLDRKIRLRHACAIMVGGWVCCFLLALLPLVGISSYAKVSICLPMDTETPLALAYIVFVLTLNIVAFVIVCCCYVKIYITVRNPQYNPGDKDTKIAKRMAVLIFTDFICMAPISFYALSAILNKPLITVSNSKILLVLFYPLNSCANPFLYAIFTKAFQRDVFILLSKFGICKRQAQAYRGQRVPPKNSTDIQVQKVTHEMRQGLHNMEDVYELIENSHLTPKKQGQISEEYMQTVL
Outline: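 Readout is cAMP by HTRF competition between cellular cAMP and cAMP-d2 for a cryptate-labelled antibody. Antagonism was assessed in TSHR-transfected HEK293 cells stimulated with 4 nM TSH (EC80, final) in the presence of RO 20-1724.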

[6] = molecular target: D(1A) dopamine receptor (Homo sapiens) (UniProt P21728); experiment: HTS Assay for Allosteric Agonists of the Human D1 Dopamine Receptor: Primary Screen for Potentiators (AID 488982); also: potency is read from the fitted curve at half-maximal effect
D(1A) dopamine receptor (Homo sapiens), sequence (P21728 whole entry, looked up): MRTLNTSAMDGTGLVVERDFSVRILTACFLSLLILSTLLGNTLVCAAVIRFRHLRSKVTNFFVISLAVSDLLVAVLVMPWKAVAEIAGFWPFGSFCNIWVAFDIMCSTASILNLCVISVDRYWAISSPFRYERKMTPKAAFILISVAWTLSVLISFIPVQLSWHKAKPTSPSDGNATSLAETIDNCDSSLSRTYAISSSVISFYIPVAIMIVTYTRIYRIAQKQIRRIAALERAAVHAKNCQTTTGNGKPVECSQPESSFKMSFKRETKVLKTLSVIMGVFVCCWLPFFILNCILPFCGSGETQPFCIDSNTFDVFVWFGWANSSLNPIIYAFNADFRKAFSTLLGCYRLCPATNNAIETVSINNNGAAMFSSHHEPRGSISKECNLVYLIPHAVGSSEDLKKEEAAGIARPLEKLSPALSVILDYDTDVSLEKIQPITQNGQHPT
Outline: (§1)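 Calcium flux in an inducible, force-coupled HEK293 Trex D1 line (overnight at 30 C): agonist mode is the 180 s kinetic read after compound; potentiator mode is the following 180 s read after dopamine at EC20.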

[7] = Validation screen for small molecules that induce genotoxicity in human embryonic kidney (HEK293T) cells expressing luciferase-tagged ELG1 (AID 493106); also: 0% is about no effect
Outline: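 Cells were dispensed at 2,000 per well, then 23 nL compound or DMSO was pinned in. After 16 hr at 37 °C and 5% CO2, ONE-Glo reagent was added. Luciferase activity was measured following 30 min at room temperature.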

[8] = molecular target: ATPase family AAA domain-containing protein 5 (Homo sapiens) (UniProt Q96QE3); experiment: Validation screen for small molecules that inhibit ELG1-dependent DNA repair in human embryonic kidney (HEK293T) cells expressing luciferase-tagged ELG1 (AID 493107); also: nearly all actives have a fitted effect of over 70% in size; also: potency is read from the fitted curve at half-maximal effect
ATPase family AAA domain-containing protein 5 (Homo sapiens), sequence (Q96QE3 whole entry, looked up, the tested form may be a part): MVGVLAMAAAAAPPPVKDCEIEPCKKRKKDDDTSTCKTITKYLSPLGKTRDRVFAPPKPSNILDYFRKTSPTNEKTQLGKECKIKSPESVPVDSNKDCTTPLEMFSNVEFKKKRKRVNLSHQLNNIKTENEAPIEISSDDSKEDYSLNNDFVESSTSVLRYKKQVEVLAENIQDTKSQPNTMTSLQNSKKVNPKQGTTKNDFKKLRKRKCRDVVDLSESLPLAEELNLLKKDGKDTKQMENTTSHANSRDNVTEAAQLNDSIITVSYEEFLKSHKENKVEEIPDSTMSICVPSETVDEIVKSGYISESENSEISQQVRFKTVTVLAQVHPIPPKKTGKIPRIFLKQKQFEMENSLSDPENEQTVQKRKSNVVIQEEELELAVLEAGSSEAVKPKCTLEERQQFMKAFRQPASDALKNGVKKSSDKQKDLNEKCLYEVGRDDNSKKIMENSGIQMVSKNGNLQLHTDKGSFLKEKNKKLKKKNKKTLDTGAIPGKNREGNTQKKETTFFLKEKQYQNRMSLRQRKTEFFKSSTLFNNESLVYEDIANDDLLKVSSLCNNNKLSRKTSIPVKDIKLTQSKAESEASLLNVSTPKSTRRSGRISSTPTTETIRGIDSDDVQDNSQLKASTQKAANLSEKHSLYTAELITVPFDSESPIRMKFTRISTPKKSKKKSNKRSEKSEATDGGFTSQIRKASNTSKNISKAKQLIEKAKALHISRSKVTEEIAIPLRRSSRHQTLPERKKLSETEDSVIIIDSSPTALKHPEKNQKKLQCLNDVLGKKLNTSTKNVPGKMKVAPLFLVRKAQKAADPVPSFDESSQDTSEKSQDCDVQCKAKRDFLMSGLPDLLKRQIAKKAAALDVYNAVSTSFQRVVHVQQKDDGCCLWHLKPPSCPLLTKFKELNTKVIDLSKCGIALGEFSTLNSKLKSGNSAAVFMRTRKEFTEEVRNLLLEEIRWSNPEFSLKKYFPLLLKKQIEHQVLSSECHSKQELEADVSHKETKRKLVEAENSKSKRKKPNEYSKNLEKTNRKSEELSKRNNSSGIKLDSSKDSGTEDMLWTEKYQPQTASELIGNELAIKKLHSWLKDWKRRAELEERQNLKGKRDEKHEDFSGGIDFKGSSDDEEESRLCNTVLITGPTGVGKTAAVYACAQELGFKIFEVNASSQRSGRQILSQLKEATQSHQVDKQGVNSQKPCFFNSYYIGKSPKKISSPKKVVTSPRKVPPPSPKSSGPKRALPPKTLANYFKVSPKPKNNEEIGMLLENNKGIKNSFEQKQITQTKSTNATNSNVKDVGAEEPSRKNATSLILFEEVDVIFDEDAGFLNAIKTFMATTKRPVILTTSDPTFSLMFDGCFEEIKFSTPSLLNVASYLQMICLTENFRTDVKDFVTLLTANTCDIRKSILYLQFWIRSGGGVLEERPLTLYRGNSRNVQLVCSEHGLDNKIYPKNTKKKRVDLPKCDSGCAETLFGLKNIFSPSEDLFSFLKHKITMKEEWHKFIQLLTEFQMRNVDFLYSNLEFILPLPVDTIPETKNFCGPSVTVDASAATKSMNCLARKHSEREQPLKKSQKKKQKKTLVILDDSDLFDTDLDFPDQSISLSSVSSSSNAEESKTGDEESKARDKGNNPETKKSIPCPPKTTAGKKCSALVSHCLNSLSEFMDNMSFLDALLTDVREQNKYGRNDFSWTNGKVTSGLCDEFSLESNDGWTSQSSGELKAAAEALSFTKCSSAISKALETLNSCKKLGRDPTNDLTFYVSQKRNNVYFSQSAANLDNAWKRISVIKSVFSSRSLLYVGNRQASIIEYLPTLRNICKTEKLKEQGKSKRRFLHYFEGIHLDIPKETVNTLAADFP
Outline: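 Cells are dispensed in 1536-well format, then 5-fluorouridine and compound are pinned in. After a 16 hr incubation at 37 °C and 5% CO2, ONE-Glo is added and luciferase measured on a CCD imager.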

[9] = Nrf2 qHTS screen for inhibitors: Validation (AID 493153; active = well fitted inhibition curve with a large enough effect in the main read-out, with a control signal flat, not every such curve was filed as active); details: Potency: luciferase luminescence; viability change: measured here: cytotoxicity max response
Outline: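 A549 ARE_Fluc, 5% FBS OPTI-MEM; cpd titration, 18-24 h, 37°C/5% CO2. Read 1: CellTiter-Fluor (Ex 405/Em 525), cytotox. Read 2: luciferase lum, Nrf2 activity.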

[10] = qHTS for Inhibitors of Cell Surface uPA Generation: Validation Assay (AID 493164);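 also: RAW 264.7 macrophage cells exposed to compound for 18 h; 0% is about no effect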
Outline: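 ATP-Lite luminescence read-out: ATP remains high when uPA activity-dependent LF translocation into the cytoplasm is blocked. RAW 264.7 cells, 18 h compound exposure at 37 C; 7-point titration, 2.45 nM to 38.3 uM final.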

[11] = molecular target: Galactokinase (Homo sapiens) (UniProt P51570); experiment: qHTS Validation Assay for Inhibitors of Human Galactokinase (GALK) (AID 493189); also: 0% is about no effect
Outline: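 5 nM GALK / 100 uM galactose / 35 uM ATP, 20 mM HEPES pH8.0, 5 mM MgCl2, 60 mM NaCl, 1 mM DTT, 0.01% BSA (final). RT 1 h; Kinase-Glo Plus luminescence.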

[12] = Validation screen for small molecules that induce DNA re-replication in SW480 colon adenocarcinoma cells (AID 504364); also: 0% is about no effect
Outline: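 Image-based qHTS: compounds were incubated with SW480 cells for 48 hr, nuclei stained with Hoechst, and per-nucleus fluorescence intensity scanned to flag cells with excess DNA content.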

[13] = molecular target: Peptidyl-prolyl cis-trans isomerase NIMA-interacting 1 (Homo sapiens) (UniProt Q13526); experiment: qHTS Validation Assay to Find Inhibitors of Pin1 (AID 504536; active = well fitted inhibition curve with a large enough effect in the polarisation, with a control signal flat, not every such curve was filed as active; the % refers to the polarisation;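 also: 0% = full Pin1 enzyme wells and -100% = no-enzyme wells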)
Peptidyl-prolyl cis-trans isomerase NIMA-interacting 1 (Homo sapiens), sequence (Q13526 whole entry, looked up): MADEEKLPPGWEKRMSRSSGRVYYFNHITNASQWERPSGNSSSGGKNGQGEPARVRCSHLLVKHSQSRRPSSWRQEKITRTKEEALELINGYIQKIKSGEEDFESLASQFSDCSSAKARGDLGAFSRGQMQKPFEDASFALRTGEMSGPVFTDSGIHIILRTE
Outline: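 Fluorescence polarization competition: compounds (titration) displace HiFluor-488-labeled Pin1-1b peptide from Pin1 (0.3 uM final) in pH 7.5 HEPES buffer with DTT, 10 min at room temperature; %Activity normalized to no-enzyme wells, curves fitted.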

[14] = molecular target: Phosphoglycerate kinase, glycosomal (Trypanosoma brucei brucei) (UniProt P07378); experiment: qHTS Validation Assay to Find Inhibitors of Phosphoglycerate Kinase (AID 504547);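 also: control wells lack PGK and mark full inhibition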
Outline: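 Luminescence end-point (Kinase-Glo Plus, 10 min) after a 60 min room-temperature coupled reaction. GAPDH at 100nM final supplies 1,3-BPG to PGK. Buffer: 100mM TEA pH 7.6, 5mM MgCl2, 0.01% Tween-20. Wells lacking PGK served as controls.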

[15] = molecular target: Thioredoxin reductase 1, cytoplasmic (Rattus norvegicus) (UniProt O89049); experiment: qHTS Assay for Inhibitors of Mammalian Selenoprotein Thioredoxin Reductase 1 (TrxR1) (AID 488773); details: Potency: inhibition;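 also: drop in NADPH fluorescence over an 8 min run after selenite addition; series mostly up to about 57 µM; % is scaled to controls: 0 for no effect and ±100 for the full control effect; nearly all actives have a fitted effect of over 40% in size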
Thioredoxin reductase 1, cytoplasmic (Rattus norvegicus), sequence (O89049 whole entry, looked up): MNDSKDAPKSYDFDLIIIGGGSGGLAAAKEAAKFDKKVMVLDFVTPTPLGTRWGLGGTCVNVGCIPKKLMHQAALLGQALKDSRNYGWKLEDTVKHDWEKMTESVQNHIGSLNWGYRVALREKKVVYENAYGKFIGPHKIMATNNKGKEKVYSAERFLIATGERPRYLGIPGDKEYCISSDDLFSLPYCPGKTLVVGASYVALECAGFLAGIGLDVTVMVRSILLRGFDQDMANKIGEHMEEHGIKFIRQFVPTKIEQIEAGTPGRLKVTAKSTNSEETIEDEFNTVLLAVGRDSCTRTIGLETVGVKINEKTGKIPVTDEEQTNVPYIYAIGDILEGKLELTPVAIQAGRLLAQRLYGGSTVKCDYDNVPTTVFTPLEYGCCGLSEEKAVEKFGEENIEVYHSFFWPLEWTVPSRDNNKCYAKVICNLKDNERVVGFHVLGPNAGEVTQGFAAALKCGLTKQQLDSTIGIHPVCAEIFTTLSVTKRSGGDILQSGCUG
Outline: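 Inhibition is scored from the loss of NADPH fluorescence between first and last reads of an 8-min kinetic run. Selenite (400 uM) was the substrate, added after 15 min compound preincubation at room temperature.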

[16] = molecular target: Flap endonuclease 1 (Homo sapiens) (UniProt P39748); experiment: qHTS Validation Assay for the Inhibitors of Human Flap endonuclease 1 (FEN1) (AID 488816); also: potency is read from the fitted curve at half-maximal effect
Flap endonuclease 1 (Homo sapiens), sequence (P39748 whole entry, looked up): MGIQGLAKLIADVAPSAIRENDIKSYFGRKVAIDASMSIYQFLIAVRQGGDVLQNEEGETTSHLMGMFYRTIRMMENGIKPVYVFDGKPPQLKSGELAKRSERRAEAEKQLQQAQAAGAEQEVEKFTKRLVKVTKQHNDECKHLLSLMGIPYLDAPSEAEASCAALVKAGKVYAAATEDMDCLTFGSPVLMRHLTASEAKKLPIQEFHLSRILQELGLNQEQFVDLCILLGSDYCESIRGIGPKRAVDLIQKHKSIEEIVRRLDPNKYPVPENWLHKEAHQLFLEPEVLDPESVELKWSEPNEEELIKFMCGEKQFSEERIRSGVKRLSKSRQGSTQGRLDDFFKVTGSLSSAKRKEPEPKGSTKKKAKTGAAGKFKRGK
Outline: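 qHTS format: compounds and 10 nM FEN1 incubated 15 min at room temperature before adding 50 nM substrate. Cleavage followed by reads at 0 and 15 min; normalized data fitted to a four-parameter Hill curve.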

[17] = molecular target: D(1A) dopamine receptor (Homo sapiens) (UniProt P21728); experiment: HTS Assay for Allosteric Agonists of the Human D1 Dopamine Receptor: Primary Screen for Agonists (AID 488981); also: potency is read from the fitted curve at half-maximal effect; as to activation: 0% is about no effect
Outline: as §1

[18] = molecular target: D(1A) dopamine receptor (Homo sapiens) (UniProt P21728); experiment: HTS Assay for Allosteric Agonists of the Human D1 Dopamine Receptor: Primary Screen for Antagonists (AID 488983);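 also: calcium flux response to an EC80 dopamine challenge measured with no-wash dye; nearly all actives have a fitted effect of over 65% in size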; also: potency is read from the fitted curve at half-maximal effect
Outline: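 Kinetic fluorescence at 1 cycle/sec tracked intracellular calcium in force-coupled, tetracycline-inducible HEK293 T-REx D1 cells. Loss of response to an EC80 dopamine dose, given 180 s after compound, marked antagonists.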

[19] = molecular target: ATP-dependent 6-phosphofructokinase (Trypanosoma brucei brucei) (UniProt O15648); experiment: qHTS Assay to Find Inhibitors of T. brucei phosphofructokinase: hit validation (AID 492961);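 also: luminescence reports ADP formed as PFK phosphorylates fructose-6-phosphate with ATP; series mostly up to about 51 µM; % is scaled to controls: 0 for no effect and ±100 for the full control effect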
ATP-dependent 6-phosphofructokinase (Trypanosoma brucei brucei), sequence (O15648 whole entry, looked up): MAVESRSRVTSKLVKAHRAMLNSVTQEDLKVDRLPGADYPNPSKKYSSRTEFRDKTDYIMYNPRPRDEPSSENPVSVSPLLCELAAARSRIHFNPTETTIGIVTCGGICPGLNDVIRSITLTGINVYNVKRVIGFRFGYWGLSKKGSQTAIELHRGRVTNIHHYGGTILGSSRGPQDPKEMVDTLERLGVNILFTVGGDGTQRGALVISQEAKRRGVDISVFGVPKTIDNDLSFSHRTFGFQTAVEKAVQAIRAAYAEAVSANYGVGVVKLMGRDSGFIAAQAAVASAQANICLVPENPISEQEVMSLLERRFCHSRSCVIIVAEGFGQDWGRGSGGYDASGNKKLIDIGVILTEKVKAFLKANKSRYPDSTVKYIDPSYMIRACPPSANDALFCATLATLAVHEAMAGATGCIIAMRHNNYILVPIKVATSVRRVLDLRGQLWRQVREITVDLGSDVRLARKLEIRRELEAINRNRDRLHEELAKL
Outline: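 Measures ADP output of PFK (1.25 nM) at 0.1 mM ATP, 0.5 mM F6P, pH 8.0 TEA buffer with 5 mM MgCl2. No-enzyme wells define full inhibition; uninhibited enzyme wells define zero.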

[20] = molecular target: Thyrotropin-releasing hormone receptor (Homo sapiens) (UniProt P34981); experiment: qHTS for Small Molecule Agonists and Allosteric Enhancers of Human TRH Receptor: Validation Screen for Agonists (AID 493127;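 active = calcium activation more than 3 SD above the typical response in the agonist read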;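 also: intracellular calcium rise by fluo-8 fluorescence before TRH EC20 addition; 0% is about no effect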); details: TRH receptor agonist cell assay; at 2 µM; stronger effect = higher value
Thyrotropin-releasing hormone receptor (Homo sapiens), sequence (P34981 whole entry, looked up): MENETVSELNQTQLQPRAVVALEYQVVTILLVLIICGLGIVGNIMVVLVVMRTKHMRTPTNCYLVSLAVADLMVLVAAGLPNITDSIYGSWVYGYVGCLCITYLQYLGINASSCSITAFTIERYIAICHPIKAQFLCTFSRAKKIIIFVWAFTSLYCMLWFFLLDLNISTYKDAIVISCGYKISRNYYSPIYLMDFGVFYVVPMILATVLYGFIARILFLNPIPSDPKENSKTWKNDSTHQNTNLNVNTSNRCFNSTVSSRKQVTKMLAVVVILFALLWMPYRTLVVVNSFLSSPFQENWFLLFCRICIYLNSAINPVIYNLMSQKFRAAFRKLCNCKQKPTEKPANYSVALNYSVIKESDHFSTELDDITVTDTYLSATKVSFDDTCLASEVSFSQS
Outline: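 Compounds are added by online pintool to dye-loaded TRHR cells while fluorescence is recorded every second. A rise in calcium signal during the agonist read marks activation; a later 10 nM TRH addition (EC20) serves the separate enhancer mode.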

Oc1ccc(C2CNCCc3c2cc(O)c(O)c3Cl)cc1 (stereo unspecified)
inactive: Potency [1] | outcome [3] | outcome [4] | outcome [5] | Potency [6] | Potency [7] | Potency [8] | Potency [9] | outcome [10] | outcome [11] | outcome [12] | outcome [13] | outcome [14]
0.62%: viability change [9]
active: Potency [2] 6.7 nM

O=C(Nc1nc2ccccc2n1CCN1CCOCC1)c1cccc([N+](=O)[O-])c1
active: Potency [8] 8200 nM
inactive: Potency [15] | Potency [16] | Potency [1] | outcome [3] | Potency [17] | Potency [18] | Potency [7] | outcome [10] | outcome [13] | outcome [14]

CCCc1nn(C)c2c(=O)[nH]c(-c3cc(S(=O)(=O)N4CCN(C)CC4)ccc3OCC)nc12
inactive: outcome [19]

Cc1cc2c(C(C)C)c(O)c(O)c(C=O)c2c(O)c1-c1c(C)cc2c(C(C)C)c(O)c(O)c(C=O)c2c1O
inactive: outcome [3] | Potency [6] | Potency [7] | outcome [10]

Cc1cnc(NC(=O)C2=C(O)c3ccccc3S(=O)(=O)N2C)s1
inactive: Potency [1] | Potency [2] | outcome [3] | Potency [17] | Potency [6] | Potency [18] | Potency [7] | Potency [8] | activation [20] 0.812% | Potency [9] | outcome [10] | outcome [11] | outcome [12] | outcome [13] | outcome [14]
-10.1%: viability change [9]

NC[C@H](O)c1ccc(O)c(O)c1
active: Potency [16] 2120 nM | Potency [17] 2240 nM | Potency [18] 2000 nM
inactive: Potency [1] | Potency [2] | outcome [3] | outcome [4] | Potency [6] | Potency [7] | Potency [8] | Potency [9] | outcome [10] | outcome [11] | outcome [12] | outcome [13]
3.52%: viability change [9]

Nc1nc2c(ncn2COCCO)c(=O)[nH]1
-1.37%: viability change [9]
inactive: Potency [15] | Potency [1] | Potency [2] | outcome [3] | outcome [5] | Potency [17] | Potency [6] | Potency [18] | outcome [19] | Potency [7] | Potency [8] | Potency [9] | outcome [10] | outcome [11] | outcome [12] | outcome [13] | outcome [14]

CCOC(=O)C1=C[C@]2(CC)CCCN3CCc4c(n1c1ccccc41)[C@@H]32
-5.34%: viability change [9]
inactive: Potency [15] | Potency [16] | Potency [1] | outcome [3] | outcome [4] | outcome [5] | Potency [17] | Potency [7] | activation [20] 0.0625% | Potency [9] | outcome [10] | outcome [11] | outcome [12] | outcome [13] | outcome [14]
active: Potency [6] 3260 nM

OC(CN1CCC(Cc2ccc(F)cc2)CC1)c1ccc(Cl)cc1 (stereo unspecified)
-17.6%: viability change [9]
inactive: Potency [15] | Potency [16] | Potency [1] | Potency [2] | outcome [3] | outcome [4] | Potency [6] | outcome [19] | Potency [7] | Potency [8] | activation [20] -3.12% | Potency [9] | outcome [10] | outcome [11] | outcome [12] | outcome [13] | outcome [14]
